Bioassay records: PubChem BioAssay, National Center for Advancing Translational Sciences (NCATS)
SMN2 splice up: increases expression of the SMN2 splice variant. AID 1458. Potency, µM (highest dose often 46.1 µM), for the others: top-dose activity change, positive = activation, actives largely listed as activators. 210,000 compounds, 2.8% hits. HEK293 SMN2-luciferase splicing reporter, luminescence, 30-36 h; also: % of control where 0% means no effect; nearly all actives have a fitted effect of over 55% in size
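qHTS luciferase splicing reporter: luminescence rises when SMN2 exon 7 is included in transfected HEK293 cells. Compound exposure lasted 30-36 h at 37C, with 4.5 mM final sodium butyrate as control, followed by a ONE-Glo read.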
NPC1 promoter act: NPC1 promoter activation; AID 485313; 320,000 compounds, 2.4% hits; Potency, µM (doses to about 9.22 µM), inactives show at the top dose activation, hits mostly activators; Huh7 NPC1 promoter luciferase reporter, 24 h; also: % of control where 0% means no effect; nearly all actives have a fitted effect of over 60% in size
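Huh7 reporter cells (NPC1 promoter driving luciferase) are dosed with compound for 24 h at 37 °C, 5% CO2; luciferase detection reagent is then added and luminescence measured after 10 min at ambient temperature.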
FLuc counter: counter-screen for miR-21 project: firefly luciferase inhibitors or activators; purified FLuc, Km substrates, luminescence inhibition; Potency, µM (series often up to 57.5 µM), for the others: at the highest dose activity change, negative = inhibition, most hits filed as inhibitors; 360,000 compounds, 6.9% hits;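 also: plate controls were vehicle for no effect and reference inhibitor for full effect; nearly all actives have a fitted effect of over 55% in size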
Target sequence (P08659 whole entry, looked up): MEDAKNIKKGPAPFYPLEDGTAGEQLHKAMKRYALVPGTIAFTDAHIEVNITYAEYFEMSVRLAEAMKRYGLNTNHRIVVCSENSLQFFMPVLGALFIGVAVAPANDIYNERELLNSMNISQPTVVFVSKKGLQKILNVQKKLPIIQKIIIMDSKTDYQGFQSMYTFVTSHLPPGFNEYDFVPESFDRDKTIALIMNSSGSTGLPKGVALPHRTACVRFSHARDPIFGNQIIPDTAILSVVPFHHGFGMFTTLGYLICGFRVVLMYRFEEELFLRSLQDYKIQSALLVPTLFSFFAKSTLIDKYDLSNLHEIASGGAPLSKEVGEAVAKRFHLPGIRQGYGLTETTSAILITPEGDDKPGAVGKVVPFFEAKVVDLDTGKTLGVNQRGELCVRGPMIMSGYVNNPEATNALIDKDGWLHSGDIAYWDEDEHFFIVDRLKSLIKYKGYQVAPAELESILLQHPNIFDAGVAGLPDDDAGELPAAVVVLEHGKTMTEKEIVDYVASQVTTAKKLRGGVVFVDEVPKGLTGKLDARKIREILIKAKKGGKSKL
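Purified P. pyralis luciferase (10nM final) with 10uM D-luciferin and 10uM ATP (Km levels) in 50mM Tris acetate pH 7.5, 10mM Mg acetate, 0.01% Tween-20, 0.05% BSA; qHTS 6-point titration, ~60 µM downward; luminescence read.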
Rab9 promoter act: activates the Rab9 promoter. Potency, µM (doses to about 9.22 µM), for inactives: top-dose activation, negative = inhibition, actives largely listed as activators. 320,000 compounds, 2.8% hits. Huh7 Rab9 promoter-luciferase reporter, luminescence, 24 h; also: % of control where 0% means no effect; nearly all actives have a fitted effect of over 60% in size
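Rab9 promoter-driven luciferase in stably transfected Huh7 cells; 1500 cells/well rested 2 h, exposed to compound in DMSO for 24 h at 37 °C, 5% CO2. Luminescence read 10 min after adding luciferase reagent at ambient temperature.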
p53 reactivator: restores transcriptional activity of mutant p53; 320,000 compounds, 0.063% hits; Potency, µM (series often up to 92.2 µM), without a hit: at the top dose activity change, positive = activation, most hits filed as activators; H1299 p53-A138V BP100-luciferase reporter, luminescence, 24 h; AID 504706; also: % of control where 0% means no effect; nearly all actives have a fitted effect of over 45% in size
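p53-null H1299 cells stably carrying temperature-sensitive p53-A138V and a BP100-luciferase reporter were pinned with compounds (4-point, 1:5 series) and held 24 hrs at 37 deg C. Luminescence was read 10 min after detection reagent.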
ELG1 genotoxic: induces genotoxicity in HEK293T cells with luciferase-tagged ELG1 | HEK293T ELG1-luciferase reporter, luminescence, 16 h | Potency, µM (titrated, usually from 46 µM), for the others: at the top dose activity change, positive = activation, hits mostly activators | 330,000 compounds, 1.3% hits | AID 504466; also: % of control where 0% means no effect; nearly all actives have a fitted effect of over 60% in size
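HEK293T cells expressing luciferase-tagged ELG1 were exposed to compound or DMSO vehicle for 16 hr at 37 °C and 5% CO2. Luciferase activity was then measured with ONE-Glo after 30 min at room temperature.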
The depositor's hits bear a star; ? = inconclusive; nt = no result given; ! = not active in a repeat; [ ] = dose if it differs, or a comment. Compounds with a hit are over-represented: about 7.4% of the library has one in this group of screens. Calls follow the shape of the dose curve; as a rule, active = well fitted curve in the direction sought with a large enough effect; inconclusive = small, poorly fitted or top-dose-only effect, or another doubt; inactive = no such curve, though single readings can be large; an effect the other way counts as inactive or inconclusive. Potency is read from the fitted curve at half-maximal effect.

SMILES | SMN2 splice up | NPC1 promoter act | FLuc counter | Rab9 promoter act | p53 reactivator | ELG1 genotoxic
Cc1cc(C)c2oc(-c3cccc(NC(=O)COc4ccccc4Cl)c3C)nc2c1 | 12% | nt | 0% | nt | nt | nt
O=C(O)C(S)[C@@H](S)C(=O)O (stereo not given in full) | -12% | nt | nt | nt | nt | nt
N#C/C(=N\Nc1ccc([N+](=O)[O-])cc1)C(N)=S | nt | 24% | 17µM* | 20% | 15% | -15%
CCCn1c2ccccc2c2cnn(CC(=O)NCc3ccccc3Cl)c(=O)c21 | nt | nt | -5% | nt | nt | nt
CCN(CC(=O)Nc1ccccc1C(F)(F)F)C(=O)c1ccc2[nH]c3c(c2c1)CC(C)CC3 (stereo not given) | nt | 1% | -15% | -5% | -6% | -22%
Cc1ccc(-n2ncc(C#N)c2N)cc1 | nt | -4% | -3% | 1% | -1% | 5%
COC(=O)C1=C(O)/C(=C\c2cc(C)n(-c3ccccc3C)c2C)N=C1C | -12% | ? | 1.1µM* | ? | 12% | 5%
Cc1cc(C)n2nc(C(=O)NCc3ccccc3)cc2n1 | 12% | -1% | 5% | -2% | 3% | 7%
CCn1c2ccccc2c2nc3cc(OC)c(OC)cc3nc21 | nt | -2% | 8.5µM* | 15% | 23% | -2%
CCOc1ccc2nc(N3CCCC(C(=O)Nc4ccc(Br)c(C)c4)C3)sc2c1 (stereo not given) | 24% | nt | 6µM* | nt | nt | nt
Cc1ccc(NC(=O)C(C)Sc2nc(-c3ccccc3)c(C#N)c(=O)[nH]2)c(C)c1 (stereo not given) | nt | nt | 12µM* | nt | nt | nt
C(=N\NC1=Nc2cccc3cccc1c23)/c1cccnc1 | 11µM* | 3.5µM* | 4.8µM* | 2.5µM* | 0% | ?
CN1C(=O)/C(=C/C=C2\SCCN2C)N(C)C1=S | ? | 3.2µM* | 17µM* | 2.5µM* | 22% | 15µM*
COc1ccc(/C=C/C(=O)c2ccc([N+](=O)[O-])o2)cc1 | nt | -35% | -15% | -43% | -16% | -48%
CCCS(=O)(=O)c1nc(S(=O)(=O)c2ccc(C)cc2)c(N2CCN(CC)CC2)s1 | nt | 2% | 2% | 0% | 17% | -6%
O=C(Cc1c(F)cccc1Cl)Nc1nc2ccccc2s1 | -6% | 20% | 27µM* | ? | -9% | 9%
CN=C1S/C(=C/c2cn(CC(=O)OC)c3ccccc23)C(=O)N1C | nt | 25% | 19µM* | -9% | 1% | 0%
CCN1CCCC1Cn1c(-c2ccccc2)nc2c(N3CCOCC3)nc(C)nc21 (stereo not given) | -7% | nt | nt | nt | nt | nt
CC(=O)COc1ccc(-c2csnn2)cc1 | nt | 15% | -14% | 26% | 3% | 14%
O=C(Oc1cccc2cccnc12)c1ccc(Br)o1 | -23% | 7% | 1% | 10% | -8% | 0%
CCN1CCN(CCC(=O)Nc2ccccc2OC)CC1 | -8% | -1% | 1% | 1% | 0% | 2%
Cc1cc(NC(=O)C2CCCCC2)ncc1NC(=O)c1ccccn1 | 8% | 9% | -27% | 30% | 2% | 9%
Cc1ccc(S(=O)(=O)N2CCc3ccccc3C2)cc1C | nt | 0% | 2% | -9% | -1% | -1%
O=c1nc2sc3ccccc3n2c(=O)n1-c1ccc(Cl)cc1 | 20µM* | 3.2µM* | -6% | 2.8µM* | ? | ?
O=C(COc1ccc2ccccc2c1)NC1=NCCS1 | 9% | 4.5µM* | 4.8µM* | ? | 25% | 8%
SMILES | SMN2 splice up | NPC1 promoter act | FLuc counter | Rab9 promoter act | p53 reactivator | ELG1 genotoxic
O=C(O)CCC(=O)Nc1cccc(-c2csc(-c3ccccc3)n2)c1 | -14% | -13% | 7.6µM* | -7% | -7% | -2%
O=C(O)c1cccc(COc2ccccc2Cl)c1 | 0.032µM* | ? | 0.15µM* | 0.89µM* | -47% | nt
O=C1CCCc2[nH]c(=O)c(-c3nc(-c4cccc([N+](=O)[O-])c4)cs3)cc21 | -20% | nt | -1% | nt | nt | nt
COc1cccc(NC(=S)N2CCC(NC(=O)C3CCCCC3)CC2)c1 | nt | -2% | 7% | 6% | 1% | -7%
O=C(Nc1ccc(Cl)cc1)OCc1cn(-c2ccc(Cl)cc2)nn1 | 10% | 0% | ? | 9% | 8% | 3%
O=C(Nc1ccc(Cl)cc1C(=O)NCc1cccnc1)c1ccco1 | ? | 4% | 0% | 0% | -7% | -1%
COc1ccc(/C(N)=N/OC(=O)c2cccs2)cc1OC | nt | -7% | 5% | -11% | 4% | 3%
O=C(Nc1nnc(S(=O)(=O)Nc2ccccc2)s1)C1CCCCC1 | nt | -3% | 8.5µM*! | -6% | 1% | 0%
CCOC(=O)/C=C/C(=O)N1CCc2ccccc21 | -6% | 0% | 11µM* | 4% | 1% | 1%
COc1ccc(/C=N\NC(=O)c2cc3c(ccc4ccccc43)o2)cc1O | nt | -2% | 12µM* | -1% | -4% | -9%
CCOC(=O)Cn1c(=O)n(CC2CCCO2)c2nc(-c3c(F)cccc3Cl)nc(C(N)=O)c21 (stereo not given) | nt | nt | 4% | nt | nt | nt
COc1ccc(/C=N/Nc2nc(C(=O)O)cs2)cc1 | nt | ? | 0.67µM* | ? | ? | 6%
CC#CCCCC(=O)Nc1ccccc1C(=O)O | ? | ? | 19µM* | ? | ? | ?
O=C(Nc1ccc(CN2CCS(=O)(=O)CC2)cc1)c1ccc(C(F)(F)F)cc1 | nt | -14% | 17µM* | -26% | 0% | 8%
CCOc1ccc2nc(N3CCCC(C(=O)N4CCN(CC)CC4)C3)sc2c1 (stereo not given) | ? | ? | 21µM* | ? | ? | 13%
COc1cc2nc(Nc3ccc(C)c(Cl)c3)nc(N)c2cc1OC | nt | -4% | 21µM* | -4% | -18% | 2%
Cc1nc(NC(=O)c2ccccc2)nc2cc3c(cc12)OCO3 | ? | ? | 17µM* | ? | 34% | ?
CC(C)(C)C1CCc2nc(NC(=O)COc3ccccc3[N+](=O)[O-])sc2C1 (stereo not given) | nt | nt | -5% | nt | nt | nt
Cc1ccc(O)c(/C=N/NC(=O)c2[nH]ncc2Br)c1 | 0%[1.84 µM] | ? | 4.3µM* | ? | ? | 16µM*
COc1ccc(CCNC(=O)C(=O)c2c[nH]c3ccccc23)cc1 | -9% | nt | nt | nt | nt | nt
COc1ccc(-c2nnc(SCC#N)o2)cc1 | -10% | 0% | -7% | 1% | 10% | ?
CCc1ccc(S(=O)(=O)Nc2cccc(-c3ccc(N4CCOCC4)nn3)c2)cc1 | nt | nt | 8.5µM* | nt | nt | nt
CCN[C@@H]1CN(CCCOC)S(=O)(=O)c2sc(S(N)(=O)=O)cc21 | -5%[20.6 µM] | nt | nt | nt | nt | nt
CC1=NN(CCC#N)C(=O)/C1=C/c1ccc(N(C)C)cc1 | 0% | 1% | 19µM* | 3% | 0% | 5%
